Screening data as filed in PubChem BioAssay.
ROS inducer: raises reactive oxygen species in U2OS cancer cells | U2OS ROS induction, H2DCF-DA fluorescence | ROS induction (% of piperlongumine), % at 10 µM | 46,000 compounds, 2% hits; in the data active means ROS induction above about 79%, passing the limit was not always enough;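 further: 0% = DMSO vehicle median and 100% = reference compound median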
YB-1 expression: YB-1 expression inhibition; AID 434959; 30,000 compounds, 0.37% hits; delta delta Cp (YB-1 minus CDIP) (no concentration beside the values); U2OS, qRT-PCR YB-1 vs CDIP delta delta Cp, 16 h; stronger effect = higher value; zero = DMSO, each unit about twofold;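 active means delta delta Cp rounded down to an integer at or above 3, about 3 SD of DMSO wells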;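 further: higher means less YB-1 transcript or more CDIP transcript relative to DMSO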
Numbers without * were called inactive; · = no result shown. Hits are enriched below; roughly 2.3% of the tested compounds scored in any of these assays.

SMILES | ROS inducer | YB-1 expression
CCOC(=O)c1cnn(-c2ccccc2)c1NC(=O)Nc1cccc(Cl)c1 | -8.3 | ·
CC(=O)N1Cc2ccccc2C[C@@]2(N=C(c3ccc(OCCCO)cc3)O[C@H]2c2ccccc2)C1=O | 78.7* | 0.0195
Cc1ccc(OC(=O)c2cc(S(=O)(=O)N3CCCC3)ccc2C)cc1C | 4.3 | ·
CC(C)NC(=O)N(C)C[C@@H]1Oc2ccc(NC(=O)Nc3ccccc3)cc2CC(=O)N([C@H](C)CO)C[C@H]1C | 2.4 | -0.00337
CC(C)(C)c1cs/c(=N/c2ccccn2)n1-c1ccc(Cl)cc1 | 7.0 | ·
CCOC(=O)CN1C(=O)S/C(=C/c2ccc3c(c2)n(C)c(=O)n3C)C1=O | 0.4 | ·
COc1ccc(S(=O)(=O)N(C)C[C@@H]2Oc3ccc(NS(=O)(=O)c4c(C)noc4C)cc3CC(=O)N([C@H](C)CO)C[C@@H]2C)cc1 | 1.4 | 0.137
Cc1n[nH]c(=O)c2nc(-c3ccccc3)sc12 | -14.4 | ·
CCCCc1nc2sc3c(NCc4ccccc4)ncnc3c2c2c1COC(C)(C)C2 | -9.3 | ·
CC1CCCC2OC2C(=O)c2c(O)cc(O)cc2CC(=O)O1 (configuration not stated) | -6.3 | 0.224
COc1ccc(S(=O)(=O)N(C)C[C@@H]2OCCCC[C@@H](C)Oc3ccc(NC(=O)NC4CCCCC4)cc3C(=O)N([C@H](C)CO)C[C@@H]2C)cc1 | 140.5* | -0.0028
C[C@H]1CN([C@@H](C)CO)C(=O)Cc2cc(NS(=O)(=O)c3cn(C)cn3)ccc2O[C@@H]1CN(C)Cc1ccc(Cl)c(Cl)c1 | -7.2 | 0.398
COC(=O)c1ccccc1NC(=O)COC(=O)c1cc2ccccc2o1 | -6.5 | ·
COc1ccc(NC(=O)N(C)C[C@H]2Oc3ccc(NC(=O)Nc4ccccc4)cc3C(=O)N([C@H](C)CO)C[C@H]2C)cc1 | -10.3 | -0.0941
Cc1ccc(S(=O)(=O)Nc2ccc3c(c2)C(=O)N([C@H](C)CO)C[C@H](C)[C@@H](CN(C)S(=O)(=O)c2ccccc2)OCCCC[C@@H](C)O3)cc1 | 136.8* | -0.222
COc1ccc(NC(=O)N(C)C[C@@H]2Oc3ccc(NC(=O)c4ccncc4)cc3CC(=O)N([C@H](C)CO)C[C@H]2C)cc1 | 93.7* | -0.0798
C[C@@H]1CN([C@@H](C)CO)C(=O)c2cccc(NC(=O)CCCCCC(=O)Nc3ccccc3N)c2O[C@@H]1CN(C)Cc1ccccc1 | 2.8 | -0.00569
CCOC(=O)CNc1nnc(-c2ccccc2)c(-c2ccccc2)c1C#N | 61.8 | ·
S=c1[nH]n(-c2ccc(Cl)cc2)c(=S)s1 | 0.9 | 5*
COc1ccc(S(=O)(=O)N(C)C[C@@H]2OCCCC[C@@H](C)Oc3ccc(NS(=O)(=O)c4ccc(F)cc4)cc3C(=O)N([C@H](C)CO)C[C@@H]2C)cc1 | 128.3* | -0.236
CC(C)NC(=O)Nc1ccc2c(c1)CC(=O)N([C@@H](C)CO)C[C@H](C)[C@H](CN(C)Cc1ccncc1)O2 | 11.0 | 0.111
CCOC(=O)c1c(NC(=O)c2nn(CC)cc2Br)c(C#N)nn1-c1ccccc1 | 125.1* | ·
O=C(NCC(c1ccccc1)c1c[nH]c2ccccc12)c1ccc(C(F)(F)F)cc1 (configuration not stated) | -7.5 | ·
Cc1noc(C)c1S(=O)(=O)Nc1ccc2c(c1)C(=O)N([C@H](C)CO)C[C@H](C)[C@H](CN(C)C(=O)Nc1ccc(C(F)(F)F)cc1)O2 | 2.4 | -0.417
Cc1ccc(S(=O)(=O)Nc2ccc3c(c2)C(=O)N([C@H](C)CO)C[C@H](C)[C@@H](CN(C)S(=O)(=O)c2ccc(C)cc2)OCCCC[C@@H](C)O3)cc1 | 19.1 | 0.128
SMILES | ROS inducer | YB-1 expression
Nc1nc2ccc(Cl)cc2c(-c2ccccc2)c1CN1CCOCC1 | 16.1 | ·
CC(=O)N1/C(=C/c2ccc(N(C)C)cc2)C(=O)c2ccccc21 | 150.9* | ·
C[C@@H]1CN([C@H](C)CO)C(=O)c2cc(NC(=O)CCC(F)(F)F)ccc2O[C@H]1CN(C)Cc1ccc(Cl)c(Cl)c1 | 0.8 | -0.166
Cc1ccc(C(=O)Nc2ccccc2C(=O)N2CCN(c3ccccc3)CC2)cc1S(=O)(=O)N1CCCCC1 | 143.5* | ·
COc1cc(CO)cc(I)c1O[C@H]1C=C(C(=O)NCCO)C[C@@H](NC[C@@H]2CCCO2)[C@@H]1O | 10.2 | 0.12
COc1ccc(NC(=O)Nc2cccc3c2O[C@@H](CN(C)S(C)(=O)=O)[C@H](C)CN([C@@H](C)CO)C3=O)cc1 | 111.5* | 0.737
CC(C)(C)c1ccc(OCC(=O)NCc2ccco2)c(Br)c1 | 13.2 | ·
Cc1ccc(S(=O)(=O)N(C)C[C@@H]2Oc3ccc(NC(=O)Nc4c(C)noc4C)cc3CC(=O)N([C@H](C)CO)C[C@H]2C)cc1 | -1.3 | -0.127
Cc1cc(C(=O)Nc2cccc3c2O[C@@H](CN(C)Cc2ccccc2)[C@@H](C)CN([C@H](C)CO)C3=O)n(C)n1 | -0.6 | 0.0378
COc1cccc(-c2cnc3c(c2)C(=O)N([C@H](C)CO)C[C@H](C)[C@H](CN(C)C(=O)Nc2ccc(F)cc2)O3)c1 | 28.9 | -0.354
Cc1ccc(-c2cc(C(F)F)n3ncc(C(=O)NCc4ccco4)c3n2)cc1 | 110.8* | ·
N#Cc1c(C(F)(F)F)cc(-c2cccs2)nc1S/C=C/C(=O)c1ccccc1 | 126.2* | 0.253
C[C@@H]1CCCCO[C@H](CN(C)S(C)(=O)=O)[C@@H](C)CN([C@H](C)CO)C(=O)c2cc(NS(=O)(=O)c3ccc(F)cc3)ccc2O1 | 5.7 | -0.0843
Cc1noc(C)c1S(=O)(=O)Nc1ccc2c(c1)C(=O)N([C@H](C)CO)C[C@@H](C)[C@@H](CN(C)Cc1ccc3c(c1)OCO3)O2 | 11.0 | -0.182
C[C@@H]1CCCCO[C@@H](CN(C)S(=O)(=O)c2cn(C)cn2)[C@@H](C)CN([C@H](C)CO)C(=O)c2cc(NC(=O)C3CCCCC3)ccc2O1 | 126.1* | -0.681
CCOC(=O)c1c(C)n(-c2cccc(C)c2)c2ccc(O)cc12 | -3.5 | -0.196
COc1ccc(S(=O)(=O)N(C)C[C@H]2OCCCC[C@@H](C)Oc3ccc(NC(=O)NC4CCCCC4)cc3C(=O)N([C@H](C)CO)C[C@@H]2C)cc1 | 34.2 | 0.511
C=C(CO)C(=O)O[C@H]1C[C@H]2C(=C)C[C@H](OC(=O)C(=C)CO)[C@H]3C(=C)C(=O)O[C@@H]3[C@H]2C1=C | 115.3* | 0.45
c1ccc(-c2nnc(N3CCc4ccccc43)nc2-c2ccccc2)cc1 | 102.7* | -0.355
Cc1cc(/C=C2/C(=N)N3C=CSC3=NC2=O)c(C)n1-c1ccccc1 | 219.8* | ·
COc1ccc(S(=O)(=O)Nc2cccc3c2O[C@H](CN(C)C(=O)NC2CCCCC2)[C@@H](C)CN([C@@H](C)CO)C3=O)cc1 | -1.4 | -0.746
Cc1ccc(-c2nc3ncccn3c2NC(=O)c2cccc(C(F)(F)F)c2)cc1 | -6.1 | ·
O=C(CSc1nnc(-c2ccncc2)n1-c1ccccc1)Nc1ccc(C(F)(F)F)cc1 | 4.5 | ·
Cc1ccc(-c2cc(C(F)(F)F)n3nc(C(=O)NCc4ccco4)cc3n2)cc1 | 38.7 | ·
Cc1ccc(S(=O)(=O)N(C)C[C@H]2Oc3ccc(NC(=O)C4CC4)cc3C(=O)N([C@@H](C)CO)C[C@H]2C)cc1 | -8.1 | -0.0196
CCc1ccc2c(c1)=C(c1sc(N)nc1O)C(=O)N=2 | 1.6 | -0.276
C[C@@H]1CN([C@H](C)CO)C(=O)c2cccc(NC(=O)c3ccc(-c4nccs4)cc3)c2O[C@H]1CN(C)Cc1ccc(C(=O)Nc2ccccc2N)cc1 | 95.5* | -0.659
O=C(NCc1ccccc1)[C@@]1(CCS(=O)(=O)c2ccccc2)N=C(c2ccc(OCCCO)cc2)O[C@H]1c1ccccc1 | 78.3* | -0.331
COc1ccc(C#Cc2ccc3c(c2)[C@]2(C(=O)N3)[C@H](c3ccccc3OCCO)N3[C@H](c4ccccc4)[C@H](c4ccccc4)OC(=O)[C@H]3[C@@H]2C(N)=O)cc1 | 33.7 | -0.34
